From PubChem BioAssay (NCATS)
Records with an inconclusive call do not appear. Where a call stands in place of a potency, no number is given. Activity calls are given as the source filed them. Unless noted, calls come from the whole dose curve; as a rule, active = well fitted inhibition curve with a large enough effect; inconclusive = small, poorly fitted or top-dose-only effect; inactive = no such curve, though single readings can be large or run the other way.

Experiments:
[1] = qHTS profiling of the MIPE4 collection as inhibitors of Plasmodium falciparum (HB3) proliferation (AID 743347; call rule not given here); conditions: P. falciparum HB3 in erythrocytes, SYBR Green DNA, 72 h; at 28.5 µM (top of the series) unless noted
Procedure, shortened: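 Erythrocytes infected with P. falciparum (0.3% parasitemia, 2.5% hematocrit) incubated with compounds 72 h at 37 C, 5% CO2. Lysis with saponin/Triton buffer containing SYBR Green I, overnight at room temperature in the dark; DNA fluorescence (485/535 nm) normalised to 0.29 uM artemisinin and DMSO.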

[2] = High-throughput drug toxicity screening in the BPDCN cell line Gen2.2 (AID 1224824; call rule not given here;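 note: cells exposed to compounds for 48 h before reading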); conditions: Gen2.2 BPDCN cells; at 45.8 µM (top of the series) unless noted
Procedure, shortened: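 Readout is ATP luminescence from Gen2.2 cells after two days of drug exposure in serum-containing medium at 37 °C. Values express percent activity, with vehicle defining full signal and 9.2 uM bortezomib defining zero.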

[3] = High-throughput drug toxicity screening in the BPDCN cell line Cal-1 (AID 1224825; call rule not given here); conditions: Cal-1 BPDCN cell viability, qHTS; at 45.8 µM (top of the series) unless noted
Procedure, shortened: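 Cal-1 cells, 500 per well in phenol-red-free RPMI with 10% FBS, exposed to compounds for 48 hours at 37C, 5% CO2. Viability read by CellTiter-Glo luminescence; percent activity normalized to DMSO (100%) and 9.2 uM bortezomib final (0%).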

[4] = qHTS assay for measurement of the activity of small molecule inhibitors on Zika virus induced Caspase-3 activity in human iPSC derived neural progenitor cells (hNPCs) (AID 1224857); note: nearly all actives have a fitted effect of over 65% in size
Procedure, shortened: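 In medium with heparin 2 ug/ml and cyclopamine 2 uM, hNPCs (350 cells/well) received compound for one hour and then Zika virus at 2 FFU/cell; caspase activity was measured by Caspase-Glo 3/7 luminescence 6 h post-infection.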

[5] = qHTS assay for measurement of the activity of small molecule inhibitors on Zika virus induced Caspase-3 activity in human astrocytoma cells (AID 1224859)
Procedure, shortened: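 A cell-based luminescent caspase-3/7 assay used SNB-19 cells infected with ZIKV (2 FFU/cell) for 6 h following 1 h compound pretreatment.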

[6] = qHTS Screen of the MIPE 4.0 Collection Against Ewings Sarcoma (RDES) (AID 1259252); note: nearly all actives have a fitted effect of over 35% in size; note: potency is the fitted concentration of half-maximal effect
Procedure, shortened: (§1)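 Dose series incubated 48 h with cells in RPMI plus 5% FBS, glutamine and penicillin/streptomycin; cell viability then quantified via CellTiter-Glo.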

[7] = qHTS Screen of the MIPE 4.0 Collection Against Ewings Sarcoma (TC71) (AID 1259253); note: nearly all actives have a fitted effect of over 40% in size; note: potency is the fitted concentration of half-maximal effect
Procedure, shortened: as §1

[8] = qHTS Screen of the MIPE 4.0 Collection Against Ewings Sarcoma (EW8) (AID 1259255); note: nearly all actives have a fitted effect of over 35% in size; note: potency is the fitted concentration of half-maximal effect
Procedure, shortened: as §1

[9] = qHTS Screen of the MIPE 4.0 Collection Against Ewings Sarcoma (TC32) (AID 1259256); note: nearly all actives have a fitted effect of over 45% in size; note: potency is the fitted concentration of half-maximal effect
Procedure, shortened: as §1

[10] = P-glycoprotein substrates identified in KB-3-1 adenocarcinoma cell line, qHTS therapeutic library screen (AID 1346986); note: nearly all actives have a fitted effect of over 60% in size;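 note: potency is the fitted concentration of half-maximal effect; potency is for cytotoxicity meaning loss of cell viability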
Procedure, shortened: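 Compounds were tested in dose-response against KB-3-1 and KB-8-5-11 cells at 37 degree C for 72 h, and viability was measured by luminescence. AC50 values came from curve fitting with class-based activity calls.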

| Structure (SMILES) | growth, % of control [1] | cell viability, % of control (lower = more cytotoxic) [2] | viability (% of control) [3] | Potency [4] | Potency [5] | Potency [6] | Potency [7] | Potency [8] | Potency [9] | Potency [10] | outcome [10] |
| --- | --- | --- | --- | --- | --- | --- | --- | --- | --- | --- | --- |
| CCc1cc(C(C)=NOCc2ccc(C3CCCCC3)c(C(F)(F)F)c2)ccc1CN1CC(C(=O)O)C1 | 11.3% | 68% | 19.7% | inactive | inactive | inactive | inactive | inactive | inactive | inactive | – |
| Cc1cnc(Nc2ccc(N3CCN(C)CC3)cc2)nc1Nc1cccc(S(=O)(=O)NC(C)(C)C)c1 | 3.11% | 2.75% | 1.93% | inactive | inactive | 2.64 µM (active) | 2.64 µM (active) | 2.09 µM (active) | 2.35 µM (active) | 3.26 µM (active) | – |
| Cc1cc(-c2nnc3n2CCCCC3)c(C)n1-c1ccccc1 | 16.4% | 229% | 98.4% | inactive | inactive | inactive | inactive | inactive | 18.7 µM (active) | – | – |
| Cc1ccc2nc(NCCN)c3ncc(C)n3c2c1 | 81.1% | 2.46% | 3.39% | inactive | inactive | 6.62 µM (active) | 4.18 µM (active) | 9.35 µM (active) | 4.69 µM (active) | 5.17 µM (active) | – |
| CCS(=O)(=O)Nc1ccc2[nH]c(O)c(C(=Nc3ccc(CN4CCCCC4)cc3)c3ccccc3)c2c1 | 4.28% | 2.51% | 7.15% | inactive | inactive | 0.662 µM (active) | 0.132 µM (active) | 0.0833 µM (active) | 0.0833 µM (active) | – | – |
| CCCNS(=O)(=O)Nc1ncnc(OCCOc2ncc(Br)cn2)c1-c1ccc(Br)cc1 | 88.3% | 180% | 117% | inactive | inactive | inactive | inactive | inactive | inactive | inactive | – |
| O=C(O)CCCCC(CCSCc1ccccc1)SCc1ccccc1 (stereo not drawn) | 63.9% | 54.3% | 23.9% | inactive | inactive | inactive | inactive | inactive | inactive | inactive | – |
| CCOC(=O)N1CCN([N+]([O-])=NOc2ccc([N+](=O)[O-])cc2[N+](=O)[O-])CC1 | 60.8% | 17.4% | 13.5% | inactive | inactive | 16.6 µM (active) | 10.5 µM (active) | 3.32 µM (active) | 3.72 µM (active) | inactive | – |
| C=C(C)[C@@H]1CC[C@]2(C(=O)O)CC[C@]3(C)[C@H](CC[C@@H]4[C@@]5(C)CC[C@H](O)C(C)(C)[C@@H]5CC[C@]43C)[C@@H]12 | – | 61.6% | 85.4% | inactive | inactive | inactive | inactive | inactive | inactive | – | – |
| N#Cc1c(NC(=O)c2cccc3ccccc23)sc2c1CCCC2 | 69.7% | 83.4% | 9.83% | inactive | inactive | 0.296 µM (active) | 0.526 µM (active) | 0.469 µM (active) | 0.235 µM (active) | 0.366 µM (active) | – |
| c1coc(CNc2ncnc3nc[nH]c23)c1 | – | 90.9% | 102% | inactive | inactive | inactive | inactive | inactive | inactive | – | – |
| CC(=O)N[C@@H]1[C@H](O[C@@H]2c3ccc(c(Cl)c3)Oc3cc4cc(c3O[C@H]3O[C@H](CO)[C@@H](O)[C@H](O)[C@H]3NC(=O)CCCCCCCC(C)C)Oc3ccc(cc3Cl)C[C@H]3NC(=O)[C@H](N)c5ccc(O)c(c5)Oc5cc(O)cc(c5)[C@H](NC3=O)C(=O)N[C@H]4C(=O)N[C@H]3C(=O)N[C@@H]2C(=O)N[C@@H](C(=O)O)c2cc(O)cc(O[C@H]4O[C@H](CO)[C@@H](O)[C@H](O)[C@H]4O)c2-c2cc3ccc2O)O[C@H](CO)[C@@H](O)[C@@H]1O | 675% | 82.7% | 104% | inactive | inactive | inactive | inactive | inactive | inactive | inactive | – |
| OC[C@@H](O)[C@@H](O)[C@H](O)[C@@H](O)CO | 70.6% | 201% | 126% | inactive | inactive | inactive | inactive | inactive | inactive | inactive | – |
| C[C@@H]1[C@H](C)CC[C@]2(C(=O)O)CC[C@]3(C)C(=CC[C@@H]4[C@@]5(C)C[C@@H](O)[C@H](O)[C@@](C)(CO)[C@H]5CC[C@]43C)[C@@H]12 | 43.6% | 106% | 122% | inactive | inactive | inactive | inactive | inactive | inactive | inactive | – |
| CC(=O)O[C@H]1C[C@@H]2CC[C@H]3[C@H]4C[C@H]([N+]5(C)CCCCC5)[C@@H](OC(C)=O)[C@@]4(C)CC[C@@H]3[C@@]2(C)C[C@H]1[N+]1(C)CCCCC1 | – | 232% | 120% | inactive | inactive | 1.32 µM (active) | 1.05 µM (active) | 2.64 µM (active) | 2.35 µM (active) | inactive | – |
| CCN1CCN(C(=O)N[C@H](C(=O)N[C@@H]2C(=O)N3C(C(=O)O)=C(CSc4nnnn4C)CS[C@@H]23)c2ccc(O)cc2)C(=O)C1=O | 90.1% [at 9.64 µM] | 149% [at 15.3 µM] | 113% [at 15.3 µM] | inactive | inactive | inactive | inactive | inactive | inactive | – | inactive [at 9.29 µM] |
| CC1(C)[C@H](O[C@H]2O[C@H](C(=O)O)[C@@H](O)[C@H](O)[C@H]2O[C@@H]2O[C@H](C(=O)O)[C@@H](O)[C@H](O)[C@H]2O)CC[C@@]2(C)[C@H]1CC[C@]1(C)[C@H]2C(=O)C=C2[C@H]3C[C@@](C)(C(=O)O)CC[C@]3(C)CC[C@]21C | 109% | 153% | 125% | inactive | inactive | inactive | inactive | inactive | inactive | inactive | – |
